Data from PubChem BioAssay (NCATS).
Values joined by “and” are separate entries in the source; they are usually repeats but may differ in a detail not shown here. Identical values can stand only once. Records with an inconclusive call do not appear. Active and inactive are the calls of the source. Calls come from the whole dose curve; as a rule, active = well fitted curve in the direction sought with a large enough effect; inconclusive = small, poorly fitted or top-dose-only effect, or another doubt; inactive = no such curve, though single readings can be large; an effect the other way counts as inactive or inconclusive.

Tests used:
[1] = target: Cytochrome P450 3A7 (Homo sapiens) (UniProt P24462); experiment: Cytochrome P450 family 3 subfamily A member 7 (CYP3A7) small molecule antagonists: luciferase biochemical qHTS assay (AID 1963596); note: % is set by controls: 0 for no effect and ±100 for the full control effect; nearly all actives have a fitted effect of over 40% in size
How it was run: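 Biochemical CYP3A7 activity measured with P450-Glo system: luciferin formed from proluciferin substrate in NADPH-driven reaction (1 h, room temperature) after 10 min compound preincubation. Signal in relative luminescence units.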

[2] = Viability qHTS for spleen associated tyrosine kinase inhibitor (SYKi) naive MV4-11 cells (AID 1963823); note: nearly all actives have a fitted effect of over 40% in size
How it was run: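 qHTS, SYK inhibitor-naive MV4-11; 500 cells/well; 72 hr compound exposure, 37 C; CellTiter-Glo added, 10 min RT; luminescence read.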

[3] = Viability qHTS for spleen associated tyrosine kinase inhibitor (SYKi) drug resistant MV4-11 cells (AID 1963824); note: nearly all actives have a fitted effect of over 35% in size
How it was run: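 SYK inhibitor-resistant MV4-11 AML cells, 500 per well, added to predispensed compounds and incubated 72 hr at 37 C, 5% CO2. Viability measured by CellTiter-Glo luminescence after 10 min at room temperature.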

[4] = Cellular viability qHTS for adrenocortical cancer (ACC) cell line SW-13 (AID 1963989); conditions: SW-13 ACC cells viability, CellTiter-Glo, 48 h; activity (max response): hits give low values;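 note: cells grown in serum-free medium with ITS supplement; % is set by controls: 0 for no effect and ±100 for the full control effect; nearly all actives have a fitted effect of over 65% in size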
How it was run: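 Luminescent ATP read-out (CellTiter-Glo, 20 min at room temperature) measured metabolically competent SW-13 cells after 48 h compound treatment. Final concentrations spanned up to 46 uM; bortezomib served as positive control.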

[5] = Cellular viability qHTS for adrenocortical cancer (ACC) cell line NCI-H295R (AID 1963990);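 note: 0% = DMSO only wells and -100% = full killing with cytotoxic reference compound; nearly all actives have a fitted effect of over 60% in size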
How it was run: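 IC50 and maximal efficacy derive from four-parameter logistic modelling of titration curves, with reads scaled between DMSO-only wells (0%) and doxorubicin hydrochloride (100% inhibition). Compounds spanned up to 46 uM over 48 h.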

Sequence of Cytochrome P450 3A7 (Homo sapiens) (P24462 whole entry, looked up): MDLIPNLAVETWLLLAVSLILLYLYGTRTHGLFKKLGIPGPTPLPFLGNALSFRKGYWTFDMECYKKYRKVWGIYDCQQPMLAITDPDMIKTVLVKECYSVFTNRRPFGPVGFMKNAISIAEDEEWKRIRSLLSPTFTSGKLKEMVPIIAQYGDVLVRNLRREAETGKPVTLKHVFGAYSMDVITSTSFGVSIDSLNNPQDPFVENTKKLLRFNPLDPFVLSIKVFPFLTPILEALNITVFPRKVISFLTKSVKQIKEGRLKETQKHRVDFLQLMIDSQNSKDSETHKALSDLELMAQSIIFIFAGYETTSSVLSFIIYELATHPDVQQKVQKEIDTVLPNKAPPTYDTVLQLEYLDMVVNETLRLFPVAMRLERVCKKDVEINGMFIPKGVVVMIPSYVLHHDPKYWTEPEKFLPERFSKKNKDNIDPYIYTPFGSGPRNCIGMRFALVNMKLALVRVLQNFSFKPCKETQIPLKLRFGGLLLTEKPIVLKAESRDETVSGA

C[C@H]1[C@H](NC(=O)/C(=N/OC(C)(C)C(=O)O)c2csc(N)n2)C(=O)N1S(=O)(=O)O (stereo in doubt)
inactive: Potency [1] | Potency [2] | Potency [3] | activity (max response) [4] 8.46% | Potency [5]

O=C(O)CCCCC(=O)O
inactive: Potency [1] | Potency [2] | Potency [3] | activity (max response) [4] 10.5% | Potency [5]

Cn1c(=O)c2c(ncn2CC2OCCO2)n(C)c1=O
inactive: Potency [1] | Potency [2] | Potency [3] | activity (max response) [4] 8.06% and -6.96% | Potency [5]

CN1[C@@H]2CC[C@H]1CC(OC(=O)C(O)c1ccccc1)C2 (stereo not given in full)
inactive: Potency [1] | Potency [2] | Potency [3] | activity (max response) [4] 7.83% | Potency [5]

Cc1cccc(C)c1NC(=O)c1ccccc1C(=O)O
inactive: Potency [1] | Potency [2] | Potency [3] | activity (max response) [4] 8.06% | Potency [5]
